Source: PubChem BioAssay (NCI)
About 79,000 compounds went through this panel and 15% of them were active in at least one assay; those are over-represented in the sample as a whole. Activity calls are given as the source filed them. Cut-off read from the data, not from the text of the source: active = growth inhibition above about 70%; inactive = the rest.

Columns and labels:
[1] = NCI Yeast Anticancer Drug Screen. Data for the rad52 strain (AID 147);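 note: 0% = growth of vehicle-treated control cultures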; conditions: S. cerevisiae rad52 mutant growth inhibition, active compounds read high
Summary of the method: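 Genetically altered yeast (DNA damage repair defect) treated with compound; inhibition calculated relative to vehicle.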

[2] = NCI Yeast Anticancer Drug Screen. Data for the wt1 strain (AID 149);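 note: 0% = growth of vehicle-treated wt1 cultures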; conditions: S. cerevisiae wt1 strain (SPY 50644) growth inhibition, active compounds read high
Summary of the method: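 wt1 strain grown with compound or vehicle; inhibition taken from the growth difference.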

[3] = NCI Yeast Anticancer Drug Screen. Data for the rad50EPP+ strain (AID 151);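 note: 0% = growth of vehicle-treated control cultures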; conditions: S. cerevisiae rad50 mutant strain, active compounds read high
Summary of the method: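 Strain rad50EPP+; compound exposure; % growth inhibition vs vehicle.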

[4] = NCI Yeast Anticancer Drug Screen. Data for the mgt1 strain (AID 153); conditions: S. cerevisiae mgt1 mutant growth inhibition, active compounds read high
Summary of the method: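 Read-out: yeast growth inhibition vs vehicle control. Strain mgt1, drawn from a panel altered in DNA damage repair or cell cycle control.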

[5] = NCI Yeast Anticancer Drug Screen. Data for the rad50 strain (AID 155);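 note: 0% = growth of vehicle-only cultures of the same strain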; conditions: S. cerevisiae rad50 strain growth inhibition, active compounds read high
Summary of the method: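 DNA repair mutant yeast, compound exposure, growth read-out; inhibition is taken relative to vehicle.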

[6] = NCI Yeast Anticancer Drug Screen. Data for the mec2-1 strain (AID 157); conditions: S. cerevisiae mec2-1 strain, active compounds read high
Summary of the method: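 Cells of the genetically defined mec2-1 yeast strain are incubated with test compound. Inhibition of growth is calculated against vehicle-treated controls.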

[7] = NCI Yeast Anticancer Drug Screen. Data for the rad14 strain (AID 159);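 note: 0% = growth of vehicle-treated control cultures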; conditions: S. cerevisiae rad14 strain growth inhibition, active compounds read high
Summary of the method: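 DNA repair-defective yeast, compound-exposed; % growth inhibition derived by comparison with vehicle-treated controls.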

[8] = NCI Yeast Anticancer Drug Screen. Data for the sgs1 mgt1 strain (AID 161);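 note: 0% = growth of cultures given vehicle only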; conditions: S. cerevisiae sgs1 mgt1 strain, active compounds read high
Summary of the method: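 Mutant yeast exposed to compound; growth scored against vehicle-only wells.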

[9] = NCI Yeast Anticancer Drug Screen. Data for the CLN2oe strain (AID 163);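 note: 0% = growth of vehicle-only control cultures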; conditions: S. cerevisiae CLN2oe strain, active compounds read high
Summary of the method: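 Strain altered in cell-cycle control, incubated with compound; growth compared to solvent-treated controls.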

[10] = NCI Yeast Anticancer Drug Screen. Data for the cln2 rad14 strain (AID 165);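 note: 0% = growth equal to vehicle treated cultures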; conditions: S. cerevisiae cln2 rad14 strain, active compounds read high
Summary of the method: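 The screen exposed genetically defined yeast (cln2 rad14) to test compounds and scored growth inhibition relative to vehicle-treated controls.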

[11] = NCI Yeast Anticancer Drug Screen. Data for the bub3 strain (AID 167); conditions: S. cerevisiae bub3 mutant strain, active compounds read high
Summary of the method: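 In this screen, a yeast mutant lacking normal mitotic checkpoint function is challenged with compound. Relative growth versus vehicle gives the inhibition value.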

[12] = NCI Yeast Anticancer Drug Screen. Data for the wt2 strain (AID 169);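 note: 0% = growth of vehicle-treated yeast cultures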; conditions: S. cerevisiae wt2 strain growth inhibition, active compounds read high
Summary of the method: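 Steps: yeast strain treated with compound; growth recorded; inhibition calculated relative to cultures given vehicle alone.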

[13] = NCI Yeast Anticancer Drug Screen. Data for the mlh1 rad18 strain (AID 175); conditions: S. cerevisiae mlh1 rad18 strain growth inhibition, active compounds read high
Summary of the method: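 Compound-treated yeast growth, normalised to vehicle controls. Strain bears defined DNA repair mutations.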

[14] = NCI Yeast Anticancer Drug Screen. Data for the rad18 strain (AID 177); conditions: S. cerevisiae rad18 mutant growth inhibition, active compounds read high
Summary of the method: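 Inhibition values reflect reduced yeast growth compared with vehicle-treated controls, using a strain engineered with a DNA damage repair defect.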

[15] = NCI Yeast Anticancer Drug Screen. Data for the mlh1 strain (AID 171);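 note: 0% = growth of vehicle-treated control cultures of the same strain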; conditions: S. cerevisiae mlh1 strain growth inhibition, active compounds read high
Summary of the method: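 Yeast screen: mutant strain plus compound, growth scored against vehicle control wells.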

[16] = NCI Yeast Anticancer Drug Screen. Data for the sgs1 strain (AID 173);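 note: 0% = growth of vehicle-only control cultures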; conditions: S. cerevisiae sgs1 mutant, active compounds read high
Summary of the method: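 Inhibition of yeast growth served as the measure. The mutant strain was treated with each compound, and growth was normalised to cultures receiving vehicle alone.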

[17] = at 5.0 µM (retest, dose inferred, filed as 0.5)
[18] = at 50.0 µM (retest, dose inferred, filed as 5.0)

Measured: growth inhibition

COc1ccc(/C(C)=N/OC(=O)c2c(-c3ccccc3Cl)noc2C)cc1CN1CCOCC1
inactive: [1]; at 1.2 µM 21% | [1]; at 3.7 µM 23% | [1]; at 11.0 µM 19% | [1]; at 33.0 µM 34% | [2]; at 1.2 µM -7% | [2]; at 3.7 µM -10% | [2]; at 11.0 µM -14% | [2]; at 33.0 µM -7% | [2]; at 100.0 µM 39% | [3]; at 1.2 µM -36% | [3]; at 3.7 µM -39% | [3]; at 11.0 µM -41% | [3]; at 33.0 µM -32% | [3]; at 100.0 µM -27% | [4]; at 1.2 µM -3% | [4]; at 3.7 µM -5% | [4]; at 11.0 µM 0% | [4]; at 33.0 µM 36% | [5]; at 1.2 µM -39% | [5]; at 3.7 µM -28% | [5]; [17] 63% | [5]; at 11.0 µM -20% | [5]; at 33.0 µM 21% | [5]; at 50.0 µM 64.7% | [6]; at 1.2 µM -25% | [6]; at 3.7 µM 2% | [6]; [17] 68% | [6]; at 11.0 µM -12% | [6]; at 33.0 µM 7% | [6]; at 50.0 µM 14.3% | [6]; at 100.0 µM 50% | [7]; at 1.2 µM -8% | [7]; at 3.7 µM -17% | [7]; at 11.0 µM -20% | [7]; at 33.0 µM 45% | [8]; [17] -16% | [9]; at 1.2 µM -12% | [9]; at 3.7 µM -7% | [9]; at 11.0 µM 8% | [9]; at 33.0 µM 17% | [9]; at 100.0 µM 60% | [10]; [17] 46% | [10]; at 50.0 µM 45.8% | [11]; at 1.2 µM -6% | [11]; at 3.7 µM -7% | [11]; [17] 17% | [11]; at 11.0 µM -18% | [11]; at 33.0 µM 5% | [11]; at 50.0 µM 58.8% | [11]; at 100.0 µM 50% | [12]; at 1.2 µM -18% | [12]; at 3.7 µM -27% | [12]; at 11.0 µM -21% | [12]; at 33.0 µM -7% | [12]; at 100.0 µM 65% | [13]; [17] 53% | [13]; at 50.0 µM 57.4% | [14]; at 1.2 µM -16% | [14]; at 3.7 µM -14% | [14]; at 11.0 µM -2% | [14]; at 33.0 µM 21%
active: [1]; at 100.0 µM 75% | [4]; at 100.0 µM 87% | [5]; [18] 88% | [5]; at 100.0 µM 70% | [6]; [18] 98% | [7]; at 100.0 µM 91% | [8]; [18] 98% | [8]; at 50.0 µM 74.4% | [10]; [18] 97% | [11]; [18] 97% | [13]; [18] 85% | [14]; at 100.0 µM 74%

CSC(=S)Nc1cc(C)ccn1
inactive: [1]; at 1.2 µM -5% | [1]; at 3.7 µM 6% | [1]; at 11.0 µM 37% | [1]; at 33.0 µM 38% | [2]; at 1.2 µM -9% | [2]; at 3.7 µM -3% | [2]; at 11.0 µM 17% | [2]; at 33.0 µM 32% | [3]; at 1.2 µM -7% | [3]; at 3.7 µM -15% | [3]; at 11.0 µM 29% | [4]; at 1.2 µM -34% | [4]; at 3.7 µM -27% | [4]; at 11.0 µM 37% | [4]; at 33.0 µM 23% | [5]; at 1.2 µM 12% | [5]; at 3.7 µM 15% | [5]; [17] 60% | [5]; at 11.0 µM 64% | [6]; at 1.2 µM -19% | [6]; at 3.7 µM -25% | [6]; [17] 52% | [6]; at 11.0 µM 39% | [6]; at 33.0 µM 50% | [7]; at 1.2 µM -26% | [7]; at 3.7 µM -12% | [7]; at 11.0 µM 42% | [7]; at 33.0 µM 24% | [8]; [17] -11% | [9]; at 1.2 µM 20% | [9]; at 3.7 µM 3% | [9]; at 11.0 µM 31% | [9]; at 33.0 µM 26% | [10]; [17] 39% | [11]; at 1.2 µM -8% | [11]; at 3.7 µM 50% | [11]; [17] 8% | [11]; at 11.0 µM 41% | [11]; at 33.0 µM 30% | [12]; at 1.2 µM -7% | [12]; at 3.7 µM -13% | [12]; at 11.0 µM 23% | [12]; at 33.0 µM 23% | [15]; at 1.2 µM 0% | [15]; at 3.7 µM -4% | [15]; at 11.0 µM 54% | [15]; at 33.0 µM 51% | [16]; at 1.2 µM -11% | [16]; at 3.7 µM -3% | [16]; at 11.0 µM 46% | [16]; at 33.0 µM 52% | [13]; [17] 50% | [14]; at 1.2 µM -23% | [14]; at 3.7 µM -29% | [14]; at 11.0 µM 15% | [14]; at 33.0 µM 39%
active: [1]; at 100.0 µM 82% | [2]; at 100.0 µM 79% | [3]; at 33.0 µM 89% | [3]; at 100.0 µM 91% | [4]; at 100.0 µM 76% | [5]; at 33.0 µM 84% | [5]; [18] 99% | [5]; at 50.0 µM 84.8% | [5]; at 100.0 µM 92% | [6]; [18] 99% | [6]; at 50.0 µM 70.3% | [6]; at 100.0 µM 84% | [7]; at 100.0 µM 75% | [8]; [18] 90% | [8]; at 50.0 µM 81.2% | [9]; at 100.0 µM 74% | [10]; [18] 86% | [10]; at 50.0 µM 83% | [11]; [18] 94% | [11]; at 50.0 µM 86% | [11]; at 100.0 µM 83% | [12]; at 100.0 µM 70% | [15]; at 100.0 µM 85% | [16]; at 100.0 µM 93% | [13]; [18] 99% | [13]; at 50.0 µM 83.8% | [14]; at 100.0 µM 75%
